# In PMC5540273 (PLoS ONE, 2017):
# pKd: −log10 of the molar value.
# Test system: DDR1
# 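Further: kd values determined as follow-up on hits from a single-replicate KINOMEscan panel screen.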
row,Compound,pKd
1,CS(=O)(=O)CCNCc1nc(-c2ccc3ncnc(Nc4ccc(OCc5ccccc5)c(Cl)c4)c3c2)cs1.Cl [GW582764],< 5.00
2,Cc1ccc(NC(=O)Nc2ccc(Cl)cc2)cc1-c1ccc(C(=O)Nc2ccncc2)cc1 [GSK1398472],7.14
3,Cc1ccc(NC(=O)Nc2ccccc2)cc1-c1ccc(C(=O)Nc2ccncc2)cc1 [GSK1398471],6.74
4,COc1ccc(Nc2nccc(N3CCC(NC(=O)c4cc5ccccc5s4)C3)n2)cc1 (stereo not drawn) [GSK1379738],< 5.00
5,Nc1nccc(-c2c(-c3ccc(F)cc3)ncn2C2CCN(Cc3ccccc3)CC2)n1 [SB-219980],6.85
6,Cc1ccc(NC(=O)c2ccc(Cl)cc2)cc1-c1ccc(C(=O)Nc2ccncc2)cc1 [GSK1398467],6.15
7,COc1cccc(NC(=O)Nc2ccc(C)c(-c3ccc(C(=O)Nc4ccncc4)cc3)c2)c1 [GSK1398474],6.57
8,Cc1ccc(NC(=O)Nc2ccccc2F)cc1-c1ccc(C(=O)Nc2ccncc2)cc1 [GSK1398477],6.74
9,COc1cccc(C2=C(Nc3cc(Cl)c(O)c(Cl)c3)C(=O)NC2=O)c1 [SB-390767],< 5.00
10,Cc1ccc(NC(=O)Nc2ccc(Cl)c(C(F)(F)F)c2)cc1-c1ccc(C(=O)Nc2ccncc2)cc1 [GSK1398470],6.92
11,COc1ccc2cc(-c3nc(-c4ccccc4C(C)C)[nH]c3-c3ccncc3)ccc2c1 [SB-660566],6.48
12,CS(=O)(=O)Cc1ccc(Nc2nccc(-c3c(-c4cccc(NC(=O)C5CCCCC5)c4)nn4ncccc34)n2)cc1 [GSK350559],7.64

# Test system: T1, DMPK2
# T1 construct: gene CDC42BPG
row,Compound,pKd
1,Fc1ccc(-c2nc3n(c2-c2ccncc2)CCS3)cc1 [GI98581],5.92
2,CC(=O)c1c(C)c2cnc(Nc3ccc(N4CCNCC4)cn3)nc2n(C2CCCC2)c1=O,< 5.00
3,Fc1ccc(-c2nn3cccc(F)c3c2-c2ccncc2)cc1 [GW475620],6.00
4,CCn1c(-c2c(N)noc2C)nc2cnccc21 [SB-737856],< 5.00

# Test system: T2, DRAK1
# T2 construct: gene STK17A
row,Compound,pKd
1,CC[C@@H]1CO[C@H](C(=O)Nc2ccccc2)CN1c1cc(-c2ccc3c(N)n[nH]c3c2)nc(NC)n1 [GSK2376236],6.66
2,CNc1nc(-c2ccc3c(N)n[nH]c3c2)cc(N2C[C@@H](C(=O)Nc3ccccc3)CC[C@H]2C)n1 [GSK2298859],7.05
3,CC(C)c1cc(-c2ccc3c(N)n[nH]c3c2)nc(N)n1 [GSK2250882],7.54
4,CNc1cc(-c2ccc3c(N)n[nH]c3c2)nc(N)n1 [GSK2224810],7.05
5,Cn1cncc1-c1cc2c(Nc3ccc(OCc4ccccc4)cc3)ncnc2cn1 [GW281179],< 5.00
